Compound activity: PubChem, The Scripps Research Institute Molecular Screening Center
GALR2 antag: GALR2 (human) receptor antagonism; O43603; GALR2-expressing cells, antagonist mode; inhibition, % at 4 µM; 140,000 tested, 0.39% active; AID 828; in the data active = inhibition above about 27%;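 note: cells stimulated with galanin 1-16 at roughly its EC80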
S1P4 ag: agonists of human S1P4 receptor; O95977; 220,000 tested, 0.35% active; activation, % at 4.98 µM; S1P4-expressing cell line, agonist reporter assay; in the data active = activation above about 11%
S1P3 antagonist: S1P3 (human) receptor antagonism; CHO S1P3 NFAT-BLA reporter, FRET fluorescence, antagonist mode; AID 485; inhibition, % at 4.98 µM; 170,000 tested, 0.27% active;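 active = inhibition above the plate cutoff, the mean inhibition of test wells on that plate plus 3 SD, cut at about 28% in these data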;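 note: cells challenged with S1P at its EC80 of 0.8 µM; blue over green emission ratio from cleaved BLA substrate after 4 h stimulation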
Target sequence (Q99500 whole entry, looked up): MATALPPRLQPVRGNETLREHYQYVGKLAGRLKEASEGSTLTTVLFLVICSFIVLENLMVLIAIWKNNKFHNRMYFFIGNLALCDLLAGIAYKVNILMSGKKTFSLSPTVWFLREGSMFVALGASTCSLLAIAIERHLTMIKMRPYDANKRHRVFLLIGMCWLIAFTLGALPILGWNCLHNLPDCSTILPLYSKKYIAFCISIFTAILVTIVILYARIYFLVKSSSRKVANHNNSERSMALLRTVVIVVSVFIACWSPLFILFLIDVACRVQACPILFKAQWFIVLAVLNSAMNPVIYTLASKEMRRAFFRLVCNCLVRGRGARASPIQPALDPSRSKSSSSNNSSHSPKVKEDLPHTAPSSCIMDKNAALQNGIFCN
GALR2 agonist: agonists of human galanin receptor 2 (GALR2); O43603; GALR2-expressing cells, agonist activation read-out; activation, % (no concentration beside the values); 140,000 tested, 0.48% active; in the data active = activation above about 5%, passing the limit was not always enough
S1P4 antagonist: antagonists of human S1P4 receptor. S1P4-expressing cells, antagonist mode, reporter read-out. inhibition, % at 4.98 µM. 220,000 tested, 0.26% active. AID 1510; in the data active = inhibition above about 29%
GALR2 agon conf: GALR2 (human) agonism confirmed. shares compounds with GALR2 agonist. GALR2-expressing cells, agonist activation. 460 tested, 10% active. activation, % at 5.6 µM. AID 864; in the data active = activation above about 8.4%
BLA activ ctr: counter-screen for GALR2 agonists: beta-lactamase reporter activators; CHO NFAT-bla reporter, beta-lactamase FRET activation; AID 865; activation, % at 5.6 µM; 460 tested, 10% active; shares compounds with GALR2 agonist;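 active = activation above the screen-wide mean activation plus 3 SD, cut at about 8% in these data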
A number is an active result; – = inactive; · = no result given. Only some compounds are listed: those with a hit (about 1.3% of all), similar ones and a draw of the others.

SMILES	GALR2 antag	S1P4 ag	S1P3 antagonist	GALR2 agonist	S1P4 antagonist	GALR2 agon conf	BLA activ ctr
CC(C)(C)C(=O)NC(=S)NNC(=O)c1sc2ccccc2c1Cl	–	–	–	101	–	65	108
COc1ccc(/C=N/NC(=O)c2ccc3ccccc3c2)cc1OS(=O)(=O)c1ccc(NC(C)=O)cc1	–	–	·	–	–	·	·
COc1ccc([N+](=O)[O-])cc1NC(=O)Cc1ccc(C)cc1	–	–	–	–	–	·	·
CC(C)(C)NC(=O)CSc1nnc(C2CC2)n1-c1ccccc1	·	–	–	·	–	·	·
COc1cccc(/C=C/C(=O)OCC(=O)NCC2CCCO2)c1OC (stereo not drawn)	–	–	–	–	–	·	·
O=C(c1ccc([N+](=O)[O-])cc1)N1CCSC1c1cccc(Cl)c1 (stereo not drawn)	·	–	–	·	–	·	·
CC(C)CC1C2C(=O)N(c3ccccc3)C(=O)C2ON1c1ccccc1 (stereo not drawn)	·	–	–	·	–	·	·
CC1(C)CC(=O)C2=C(C1)Nc1ncnn1C2c1ccccn1 (stereo not drawn)	–	–	–	23	–	–	–
CCOc1ccc(NC(=S)NC(=O)c2c(Cl)c(C)nn2C)c([N+](=O)[O-])c1	–	–	–	8.6	–	–	–
O=C(CN1CCCCC1)Nc1cc(Cl)ccc1Cl	–	–	–	180	–	–	–
COc1ccc(-n2cnnc2SCC(=O)NC2CCCc3ccccc32)cc1 (stereo not drawn)	–	–	–	–	–	·	·
CC(C)Cn1c(N)c(C(=O)NCC2CCCO2)c2nc3ccccc3nc21 (stereo not drawn)	–	–	–	12	–	–	–
CC1(C)CC(=O)C=C(Nc2ccc(S(N)(=O)=O)cc2)C1	–	–	–	41	–	–	–
CC[n+]1c(/C=C2\Sc3ccccc3N2C)ccc2cccc(C)c21	·	–	–	·	–	·	·
CN(C)c1ccc(/C=C(/C#N)C(=O)NCc2ccccc2)o1	–	–	–	–	–	·	·
O=C(O)c1ccccc1C(=O)Nc1ccc(S(=O)(=O)NC2CCCCC2)cc1	–	–	–	14	–	–	–
CN(CC(=O)Nc1ccc(Cl)c(C(F)(F)F)c1)Cc1cc(=O)n2ccsc2n1	·	–	–	·	–	·	·
COc1ccc(C2CC3(CC(C)(C)NC(SC)=N3)Oc3cc(O)cc(C)c32)cc1 (stereo not drawn)	–	–	–	19	–	25	84
CC(CCc1ccccc1)NC(=O)c1cccnc1 (stereo not drawn)	–	–	–	–	–	·	·
CCOC(=O)c1[nH]c2ccc(OC)cc2c1NC(=S)N1CCN(c2ccccc2OC)CC1	–	–	–	–	–	·	·
Cc1cc(C)c2c(N)c(C(=O)NCC3CCCCC3)sc2n1	–	–	·	28	–	–	–
O=C(O)CCCCCN1C(=O)C(O)=C(C(=O)/C=C/c2ccccc2)C1c1ccc2c(c1)OCO2 (stereo not drawn)	·	–	–	·	–	·	·
CCOC(=O)COn1c(=O)c(C)[n+]([O-])c2ccccc21	–	–	·	31	–	–	–
Cc1ccc(C(=O)N2CCN(Cc3ccc4c(c3)OCO4)CC2)cc1S(=O)(=O)N1CCOCC1	·	–	–	·	–	·	·
COc1ccc(-c2nnn(CC(=O)N(CCCO)C(C(=O)NC3CCCC3)c3ccncc3)n2)cc1 (stereo not drawn)	·	–	–	·	–	·	·
SMILES	GALR2 antag	S1P4 ag	S1P3 antagonist	GALR2 agonist	S1P4 antagonist	GALR2 agon conf	BLA activ ctr
N#C/C(=C\c1c[nH]c2ccccc12)C(=O)NCC1CCCO1 (stereo not drawn)	·	–	–	·	–	·	·
C=CCNC(=S)Nc1ccc(OC)c(S(=O)(=O)N2CCOCC2)c1	·	–	–	·	–	·	·
C[C@H]1CC[C@H]2C(=O)N3[C@H](c4ccccc4Br)[C@@H](C)CC[C@H]3C(=O)N2[C@@H]1c1ccccc1Br	–	–	–	–	–	·	·
CCCS(=O)(=O)c1snnc1C	–	–	·	14	–	–	–
COc1cccc2sc(Nc3nc4ccc(NC(C)=O)cc4s3)nc12	–	–	–	10	–	–	–
COc1cc(NC(=O)c2ccc(Cl)cc2Cl)ccc1-c1cc2ccccc2oc1=O	–	–	·	13	–	–	–
Cc1ccc2c(C)c(C(=O)Nc3c(C)n(C)n(-c4ccccc4)c3=O)oc2c1	–	–	–	–	–	·	·
CCn1nc(C)c(/C=N/NC(=S)Nc2ccc(Cl)cc2Cl)c1C	–	–	–	–	–	·	·
Cc1ccc(NC(=O)CCC(=O)NNC(=O)c2ccco2)cc1C	–	–	·	18	–	–	–
Cc1nc(Cl)sc1C(=O)NC(C)c1ccc(Cl)cc1 (stereo not drawn)	–	–	–	–	–	·	·
COc1cc(C2=NOC(C(=O)NCc3cccs3)C2)cc(OC)c1OC (stereo not drawn)	–	–	·	88	–	–	–
CCOC(=O)C1=CN(C)C=C(C(=O)OCC)C1c1ccsc1	–	–	–	–	–	–	–
O=C1CSC(=Nc2cc(Cl)ccc2Cl)N1	–	–	–	27	–	–	–
Nc1c(C(=O)NCc2ccco2)c2nc3ccccc3nc2n1CCc1ccc(F)cc1	–	–	·	24	–	10	18
O=C(Nc1cccc(Oc2ccc(C(=O)O)c(C(=O)O)c2)c1)c1ccc(-c2ccccc2)cc1	·	–	–	·	–	·	·
CCOc1cc(/C=C2/C(=O)N(c3ccccc3)N=C2C)ccc1OC(=O)c1ccco1	–	–	·	136	–	–	–
Cc1c(Cl)c([N+](=O)[O-])nn1CC(=O)NC12CC3CC(CC(C3)C1)C2	–	–	·	38	–	–	–
O=C1C2CC(O)CN2C(=S)N1Cc1ccccc1 (stereo not drawn)	·	–	–	·	–	·	·
COc1ccc(OC)c2c1C(=O)c1ccccc1C2=O	–	–	·	–	–	·	·
Cc1nc(-n2[nH]c3c(c2=O)CCCC3)[nH]c(=O)c1Cc1ccccc1	–	–	·	–	–	–	29
O=C1CSC(=Nc2cccc(Cl)c2Cl)N1Cc1cccnc1	·	–	–	·	–	·	·
COc1ccc2cc(C(N)=O)c(=Nc3ccc(C)cc3)oc2c1	·	–	–	·	–	·	·
CCOC(=O)C(C)Oc1cccc2c(=O)n(CC(=O)NCCc3ccccc3)ccc12 (stereo not drawn)	·	–	–	·	–	·	·
O=C(CCn1c(=O)c2ccccc2n(CC(=O)NCCC2=CCCCC2)c1=O)NCc1ccco1	–	–	–	86	–	–	–
COc1ccc(OC)c2sc(NC(=O)c3ccc(Br)s3)nc12	–	–	–	13	–	–	–
SMILES	GALR2 antag	S1P4 ag	S1P3 antagonist	GALR2 agonist	S1P4 antagonist	GALR2 agon conf	BLA activ ctr
Cc1ccc2nc(-c3ccc(NS(=O)(=O)c4ccccc4)cc3)sc2c1	–	–	–	11	–	–	–
N#Cc1c(N)n(CCc2ccc(F)cc2)c2nc3ccccc3nc12	–	–	·	15	–	–	9.4
Cc1[nH]nc(N=CC2=C(O)CC(C)(C)CC2=O)c1-c1ccccc1	–	–	–	14	–	–	–
CCOC(=O)c1cc2nc(Nc3ccc(OC)cc3)sc2s1	–	–	–	–	–	–	–
CC(C)(C)NC(=O)C(c1ccncc1)N(C(=O)Cn1nnc(-c2ccc(F)cc2)n1)c1cccc(F)c1 (stereo not drawn)	·	–	–	·	–	·	·
CC(=O)c1ccc(OCCCC(=O)OCC(=O)N2CCN(c3ccccc3)CC2)cc1	–	–	–	68	–	–	–
